Values joined by “and” are separate entries in the source; they are usually repeats but may differ in a detail not shown here. Equal entries are not always repeated. Inconclusive results are not listed. Some structures have more than one record in an assay (separate samples or runs), and their calls can disagree. Active and inactive are the calls of the source. How the source made its calls: active means hit-call score of the fitted dose curve at least 0.9, where 1 is the maximum; inconclusive means response in the unintended direction; inactive means score below 0.9.
Tests used:
[1] = ATG_XTT_Cytotoxicity: Cytotoxicity Assessment in the Attagene TRANS-FACTORIAL HepG2 Assay (AID 2283584);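 on AC50: XTT signal for cell number as viability in transfected HepG2 cells; cells exposed to compound for 24 h before reading; active means loss of viability signal versus DMSO baseline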
Procedure, shortened: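 24 h chemical exposure of reporter-transfected HepG2; XTT signal loss vs DMSO indicates cytotoxicity.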

[2] = TOX21_p53_BLA_p2_viability: Viability Assessment in the Tox21 HCT-116 p53 Agonism Beta-lactamase Assay, Phase 2 (AID 2283591);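 further: compound exposure lasted 16 h at 37 °C; actives lower the ATP signal meaning cytotoxicity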
Procedure, shortened: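 HCT-116 p53-bla cells (4000/well) rested 5 h at 37C, then received compounds in DMSO (217-fold dilution) for 16 h at 37C, 5% CO2. After the CCF4 read, CellTiter-Glo was added; ATP luminescence was read after 30 min at room temperature.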

[3] = target: Cellular tumor antigen p53 (Homo sapiens) (UniProt P04637); assay: TOX21_p53_BLA_p2_ratio: Tox21 HCT-116 p53 Agonism Beta-lactamase Assay, Ratio, Phase 2 (AID 2283592)
Procedure, shortened: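 Human colon HCT116 cells with an inducible p53 beta-lactamase reporter are exposed to test chemicals for 16 h at 37C. Reporter induction is read as the 460/530 nm emission ratio after CCF4-AM loading, normalized to DMSO.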

[4] = TOX21_p53_BLA_p3_viability: Viability Assessment in the Tox21 HCT-116 p53 Agonism Beta-lactamase Assay, Phase 3 (AID 2283593);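 further: cells exposed to compound for 16 h before reading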
Procedure, shortened: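 HCT-116 cells (4000/well) rested 5 h at 37C, then got DMSO compounds by pin tool (217-fold dilution) for 16 h at 37C, 5% CO2. After the bla read, CellTiter-Glo was added and luminescence read at 30 min, room temperature.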

[5] = target: Cellular tumor antigen p53 (Homo sapiens) (UniProt P04637); assay: TOX21_p53_BLA_p3_ratio: Tox21 HCT-116 p53 Agonism Beta-lactamase Assay, Ratio, Phase 3 (AID 2283596)
Procedure, shortened: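 HCT116 p53-bla cells (4000/well) given compound in DMSO (217-fold dilution) after 5 h, incubated 16 h at 37C. CCF4-AM substrate 2 h at room temperature; 460/530 nm emission ratio, gain fitted against DMSO.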

[6] = TOX21_p53_BLA_p4_viability: Viability Assessment in the Tox21 HCT-116 p53 Agonism Beta-lactamase Assay, Phase 4 (AID 2283597);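 further: hits lower the luminescence signal meaning cytotoxicity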
Procedure, shortened: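 Luminescent ATP readout (CellTiter-Glo, 30 min, room temperature) in the same wells as the p53 bla ratio. HCT116 cells were treated for 16 h at 37C with DMSO-dissolved compounds.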

[7] = target: Cellular tumor antigen p53 (Homo sapiens) (UniProt P04637); assay: TOX21_p53_BLA_p5_ratio: Tox21 HCT-116 p53 Agonism Beta-lactamase Assay, Ratio, Phase 5 (AID 2283599)
Procedure, shortened: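 HCT-116 cells carrying a p53-inducible beta-lactamase reporter were seeded at 4000 cells/well and dosed after 5 h with compound in DMSO (217-fold dilution). After 16 h at 37C, CCF4-AM substrate was added for 2 h, and the 460/530 nm emission ratio was scored as gain-of-signal versus DMSO.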

[8] = TOX21_p53_BLA_p5_viability: Viability Assessment in the Tox21 HCT-116 p53 Agonism Beta-lactamase Assay, Phase 5 (AID 2283600)
Procedure, shortened: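 Seeded cells (4000/well) settle 5 h before compound addition. Plates then incubate 16 h at 37C, receive FRET substrate for 2 h, and finally CellTiter-Glo, with luminescence measured after a 30 min room-temperature incubation.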

[9] = target: Cellular tumor antigen p53 (Homo sapiens) (UniProt P04637); assay: TOX21_p53_BLA_p4_ratio: Tox21 HCT-116 p53 Agonism Beta-lactamase Assay, Ratio, Phase 4 (AID 2283601)
Procedure, shortened: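 HCT116 cells carrying an inducible beta-lactamase reporter were plated at 4000 cells/well, rested 5 h, then exposed to compounds in DMSO (217-fold dilution) for 16 h at 37C. CCF4-AM substrate was loaded 2 h at room temperature; 460/530 nm emission ratio scored gain-of-signal versus DMSO.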

Measured: AC50

Chain of Cellular tumor antigen p53 (Homo sapiens) (P04637 whole entry, looked up): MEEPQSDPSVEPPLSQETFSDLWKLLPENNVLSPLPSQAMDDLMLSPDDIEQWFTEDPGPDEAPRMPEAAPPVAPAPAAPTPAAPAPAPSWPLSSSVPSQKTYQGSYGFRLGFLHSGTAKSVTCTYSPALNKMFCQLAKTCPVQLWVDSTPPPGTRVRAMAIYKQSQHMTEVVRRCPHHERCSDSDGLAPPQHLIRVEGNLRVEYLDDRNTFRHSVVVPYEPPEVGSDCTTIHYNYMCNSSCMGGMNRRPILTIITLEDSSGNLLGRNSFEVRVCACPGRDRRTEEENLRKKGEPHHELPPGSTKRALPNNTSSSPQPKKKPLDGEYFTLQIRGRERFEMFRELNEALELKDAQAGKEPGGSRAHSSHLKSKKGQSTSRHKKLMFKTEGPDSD

CCNc1nc(NC(C)(C)C)nc(SC)n1
inactive: all assays above

Clc1ccc(C2(Cn3cncn3)CC(Br)CO2)c(Cl)c1 (stereo not given)
active: [3] 69.2 µM
not listed: [7]
inactive: all other assays above

COP(=S)(OC)Oc1ccc(S(=O)(=O)N(C)C)cc1
inactive: all assays above

CC(=O)c1cc(C(C)(C)C)cc2c1CCC2(C)C
not listed: [3] | [6] | [7]
inactive: all other assays above

CC(=O)OC(c1ccccc1)C(Cl)(Cl)Cl (stereo not given)
not listed: [3] | [7] | [8]
inactive: all other assays above

BrCCBr
not listed: [6] | [7]
inactive: all other assays above

CCOC(=O)/C=C(C)/C=C/C[C@@H](C)CCCC(C)C
active: [4] 58.3 µM
inactive: all other assays above

ClC1=C(Cl)[C@]2(Cl)[C@H]3[C@H]([C@H]4C=C[C@H]3C4)[C@@]1(Cl)C2(Cl)Cl
not listed: [3] | [5]
inactive: all other assays above

Nc1cccc2ccccc12
not listed: [3] | [4] | [8]
inactive: all other assays above

Nc1ncc([N+](=O)[O-])s1
not listed: [6]
inactive: all other assays above

COC(=O)c1sccc1S(=O)(=O)NC(=O)Nc1nc(C)nc(OC)n1
inactive: all assays above

CCOC(=O)Nc1cccc(OC(=O)Nc2ccccc2)c1
inactive: [1] | [2] | [3] | [6] | [8]

O=C(CCl)CCl
active: [4] 19.3 µM and 22.3 µM
not listed: [3]
inactive: all other assays above

CCC(C)c1cccc(C(C)CC)c1O (stereo not given)
not listed: [3] | [5] | [8]
inactive: all other assays above

Clc1ccc(COC(Cn2ccnc2)c2ccc(Cl)cc2Cl)cc1 (stereo not given)
inactive: [1]
active: [2] 64.8 µM and 73 µM and 33.7 µM | [4] 72.9 µM and 73.5 µM and 23 µM | [5] 66.3 µM and 45.5 µM and 34.6 µM | [6] 70.5 µM and 61.1 µM and 37.6 µM | [7] 79.1 µM and 60.7 µM and 38.7 µM | [8] 85.2 µM and 75.6 µM and 36.2 µM | [9] 77.8 µM and 62 µM and 33.9 µM

O=P(O)(O)CN(CP(=O)(O)O)CP(=O)(O)O
inactive: [1] | [2] | [4] | [5] | [9]

Cc1cc(=O)[nH]o1
inactive: [1] | [2] | [3] | [8]

ClCc1ccccn1
not listed: [4] | [5] | [7]
inactive: all other assays above

Cl/C=C\C[N+]12CN3CN(CN(C3)C1)C2
not listed: [3] | [6] | [8]
inactive: all other assays above

COc1ccc(C=O)cc1
not listed: [4] | [7] | [8]
inactive: all other assays above

Cc1ccccc1C(=O)Nc1cccc(OC(C)C)c1
not listed: [3] | [5]
inactive: all other assays above

CCC(=O)c1ccccc1
not listed: [4] | [5] | [9]
inactive: all other assays above

O=C/C=C/c1ccccc1
not listed: [3]
inactive: all other assays above

COc1cccc(C=O)c1
not listed: [6]
inactive: all other assays above

N#Cc1ccccn1
not listed: [4]
inactive: all other assays above

CNC
inactive: all assays above

C[C@H]1CCCC(=O)CCC/C=C/c2cc(O)cc(O)c2C(=O)O1
active: [5] 12.3 µM and 15.8 µM | [7] 11.7 µM | [9] 8.07 µM and 12.3 µM
inactive: [1] | [2] | [4] | [6] | [7] | [8]

C1CCC(NC2CCCCC2)CC1
not listed: [3] | [7]
inactive: all other assays above

CC(C)CCCCCCOC(=O)c1ccccc1C(=O)OCCCCCCC(C)C
inactive: [1] | [2] | [3] | [6]

CCCCOCCOC(C)=O
not listed: [3] | [8]
inactive: all other assays above

CC(C#N)CCC#N (stereo not given)
not listed: [3]
inactive: all other assays above

O=[N+]([O-])c1c(Cl)c(Cl)cc(Cl)c1Cl
not listed: [3] | [7]
inactive: all other assays above

CC(Br)C(=O)O (stereo not given)
not listed: [7]
inactive: all other assays above

COc1cc2c(cc1OC)[C@@]13CCN4CC5=CCO[C@H]6CC(=O)N2[C@H]1[C@H]6[C@H]5C[C@H]43
not listed: [3]
inactive: all other assays above

COc1ccc(C=O)cc1OC
not listed: [6]
inactive: all other assays above

CC(C)OC(=O)Nc1ccccc1
not listed: [6] | [7] | [8]
inactive: all other assays above

CCC[CH2][Sn]([CH2]CCC)([CH2]CCC)[O]C(=O)c1ccccc1
active: [1] 0.906 µM | [2] 930 nM | [4] 2.09 µM | [5] 24.4 µM | [6] 953 nM | [8] 1.77 µM | [9] 27.2 µM

Oc1ccc(-c2ccccc2)cc1
not listed: [3]
inactive: all other assays above

O=S(=O)(c1ccc(Cl)cc1)c1ccc(Cl)cc1
inactive: all assays above

CN(C)P(=O)(N(C)C)N(C)C
not listed: [3] | [4]
inactive: all other assays above

CCCCP(CCCC)CCCC
not listed: [1] | [7]
inactive: all other assays above

[O-][Cl+2]([O-])O
not listed: [2] | [3] | [7]
inactive: all other assays above

COC(=O)Cc1ccccc1
inactive: [1] | [5] | [9]

C=C(C)C#N
not listed: [2] | [3]
inactive: all other assays above

— PubChem BioAssay (EPA / NIEHS)
